This note sets out measurements from PubChem BioAssay (NCI).

Test systems include HCT-15 colon; HT29 colon; SNB-75 CNS; SNB-19 CNS; U251 CNS; PC-3 prostate; SK-MEL-5 melanoma; UACC-62 melanoma; LOX IMVI melanoma; SK-MEL-2 melanoma; EKVX NSCLC; SN12C renal; UO-31 renal; TK-10 renal; ACHN renal; CAKI-1 renal; A498 renal; CCRF-CEM leukemia; MOLT-4 leukemia; SK-MEL-28 melanoma.
Assay in all cases: NCI-60 one-dose screen, 48 h (100 = growth as untreated, 0 = no growth, -100 = all killed)
Conditions in all cases: 10 µM unless noted

SMILES strings stand for the structures. Several values for one entry are separate records, joined by “and”; a condition that tells them apart may be missing. Equal entries are not always repeated. About 83,000 compounds went through this panel and 20% of them were active in at least one assay; those are over-represented in the sample as a whole.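 In brief: 96-well plates, 48 h treatment, single concentration, percent growth endpoint.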 Activity calls are given as the source filed them. Rule for the calls: active = growth percent below 10; inactive = the rest.

For the compound `CNc1cc(-c2cccc(OC(F)(F)F)c2)nc2ccc(N3CCCC3)cc12`, the growth was 13.5% (inactive) and -8.32% (active) and 3.05% (active) with HCT-15 colon; 5.99% (active) and 1.66% (active) and 1.06% (active) with HT29 colon; 107% (inactive) and 76.5% (inactive) in the assay on SNB-75 CNS; 18.7% (inactive) and 12.2% (inactive) and 16.2% (inactive) in the assay on SNB-19 CNS; -42.1% (active) and -81.2% (active) and -79.4% (active) in the assay with U251 CNS; -72% (active) and 8.8% (active) and 13.1% (inactive) in the assay on PC-3 prostate. The growth in the assay with SK-MEL-5 melanoma was -77.4% (active) and -88.7% (active) and -70.6% (active); in the assay with UACC-62 melanoma, -71.8% (active) and -74.8% (active) and -72.1% (active); in the assay on LOX IMVI melanoma, -64.1% (active) and -93.8% (active) and -90.1% (active); in the assay with SK-MEL-2 melanoma, 85.6% (inactive) and -78.5% (active) and -74.4% (active); with EKVX NSCLC, 84.1% (inactive) and 39.2% (inactive) and 11.9% (inactive); in the assay on SN12C renal it was -18.5% (active) and -44.5% (active) and -23.2% (active). The growth is 7.85% (active) and -81.2% (active) and 26.1% (inactive) in the assay with UO-31 renal; -55% (active) and -45.4% (active) and -12% (active) with TK-10 renal; -99.6% (active) and -99.5% (active) and -98.9% (active) in the assay with ACHN renal; 68.2% (inactive) and -88.8% (active) and -50.9% (active) in the assay with CAKI-1 renal; 77.2% (inactive) and 45.9% (inactive) and 47.7% (inactive) in the assay on A498 renal; -36.5% (active) and -23.4% (active) and -0.147% (active) in the assay with CCRF-CEM leukemia. Moreover, the growth in the assay with MOLT-4 leukemia is -38.6% (active) and -30.7% (active) and 2.3% (active).

`O=C1c2ccccc2C(=O)N1/N=C/c1ccc2c(c1)OCO2`: the growth is 98.2% (inactive) in the assay on HCT-15 colon; 94.3% (inactive) with HT29 colon; 104% (inactive) in the assay with SNB-75 CNS; 93% (inactive) with SNB-19 CNS; 99.8% (inactive) in the assay with U251 CNS; 74.1% (inactive) in the assay on PC-3 prostate. Moreover, the growth with SK-MEL-5 melanoma was 105% (inactive); in the assay with UACC-62 melanoma it was 90.3% (inactive); in the assay on LOX IMVI melanoma it was 100% (inactive); in the assay with SK-MEL-28 melanoma, 103% (inactive); in the assay on SK-MEL-2 melanoma, 95.1% (inactive); with SN12C renal it was 86.3% (inactive). The growth was 102% (inactive) in the assay on TK-10 renal; 94.2% (inactive) with ACHN renal; 110% (inactive) in the assay with CAKI-1 renal; 81.4% (inactive) in the assay on A498 renal; 93.1% (inactive) with CCRF-CEM leukemia; 86.3% (inactive) in the assay on MOLT-4 leukemia.

As for `c1ccc2c(CC3=NCCN3)cccc2c1`, the growth with HCT-15 colon is 104% (inactive) and 106% (inactive); with HT29 colon it was 103% (inactive) and 96.3% (inactive); in the assay on SNB-75 CNS, 92.9% (inactive) and 105% (inactive); in the assay on SNB-19 CNS it was 107% (inactive) and 104% (inactive); with U251 CNS it was 94.6% (inactive) and 100% (inactive); with PC-3 prostate, 103% (inactive) and 96.2% (inactive). Moreover, the growth in the assay with SK-MEL-5 melanoma is 92.7% (inactive) and 108% (inactive); in the assay on UACC-62 melanoma, 108% (inactive) and 106% (inactive); with LOX IMVI melanoma, 91.9% (inactive) and 99.4% (inactive); in the assay on SK-MEL-28 melanoma it was 109% (inactive) and 107% (inactive); with SK-MEL-2 melanoma, 132% (inactive) and 110% (inactive); in the assay with SN12C renal, 103% (inactive) and 107% (inactive). Also, the growth in the assay with UO-31 renal is 97.6% (inactive) and 98.7% (inactive); in the assay on TK-10 renal, 114% (inactive) and 108% (inactive); with ACHN renal, 102% (inactive) and 116% (inactive); with CAKI-1 renal, 92.9% (inactive); in the assay with A498 renal, 90.3% (inactive) and 81.4% (inactive); with CCRF-CEM leukemia it was 99.8% (inactive). In addition, in the assay on MOLT-4 leukemia, the growth is 113% (inactive) and 108% (inactive).

For the compound `c1ccc(NCc2ccc3c(c2)OCO3)cc1`, the growth in the assay with HCT-15 colon is 108% (inactive) and 93% (inactive); in the assay on HT29 colon it was 103% (inactive) and 104% (inactive); in the assay with SNB-75 CNS it was 89.7% (inactive) and 95.8% (inactive); with SNB-19 CNS, 99% (inactive); in the assay with U251 CNS it was 99.3% (inactive) and 93.3% (inactive); in the assay on PC-3 prostate, 96.1% (inactive) and 93.6% (inactive). Moreover, the growth is 100% (inactive) with SK-MEL-5 melanoma; 110% (inactive) and 100% (inactive) with UACC-62 melanoma; 106% (inactive) and 98.9% (inactive) in the assay on LOX IMVI melanoma; 120% (inactive) and 105% (inactive) in the assay on SK-MEL-28 melanoma; 106% (inactive) and 105% (inactive) in the assay with SK-MEL-2 melanoma; 107% (inactive) in the assay with EKVX NSCLC. Also, the growth was 105% (inactive) and 100% (inactive) with SN12C renal; 102% (inactive) and 99.7% (inactive) in the assay with TK-10 renal; 109% (inactive) and 97.4% (inactive) in the assay on ACHN renal; 96.8% (inactive) and 101% (inactive) with CAKI-1 renal; 101% (inactive) and 86.9% (inactive) with A498 renal; 101% (inactive) and 92.3% (inactive) in the assay with CCRF-CEM leukemia. Also, in the assay with MOLT-4 leukemia, the growth is 95.7% (inactive) and 97.2% (inactive).

On to `Cn1c(=O)n(-c2ccc(C(C)(C)C#N)cc2)c2c3cc(-c4cnc5ccccc5c4)ccc3ncc21`, for which the growth is 9.69% (active) and 14.5% (inactive) with HCT-15 colon; 4.74% (active) and -10.5% (active) in the assay with HT29 colon; -30.1% (active) and -24.4% (active) with SNB-75 CNS; 14.9% (inactive) and 14.7% (inactive) in the assay on SNB-19 CNS; 8.23% (active) and 8.1% (active) in the assay with U251 CNS; 13.2% (inactive) and -18% (active) in the assay on PC-3 prostate. Also, the growth in the assay with SK-MEL-5 melanoma is -62.1% (active) and -89.1% (active); in the assay on UACC-62 melanoma, -18.9% (active) and -20.3% (active); in the assay on LOX IMVI melanoma, 1.14% (active) and 2.87% (active); in the assay with SK-MEL-28 melanoma it was -1.82% (active) and 1.77% (active); in the assay with SK-MEL-2 melanoma, -42.4% (active); in the assay on SN12C renal, 15.6% (inactive) and 17.1% (inactive). Besides, the growth was -14.7% (active) and -16.6% (active) in the assay with UO-31 renal; -27.5% (active) and -27.4% (active) in the assay with TK-10 renal; 5.22% (active) and 9.17% (active) in the assay on ACHN renal; 5.77% (active) and -2.85% (active) with CAKI-1 renal; -46.3% (active) and -44.5% (active) in the assay with A498 renal; 10.1% (inactive) in the assay on CCRF-CEM leukemia. Also, the growth in the assay with MOLT-4 leukemia was -5.74% (active) and -20.5% (active).

Turning to `N#C/C(=C/c1c(O)ccc2ccccc12)C(N)=O`, the growth in the assay with HCT-15 colon was 100% (inactive); in the assay with HT29 colon, 101% (inactive); with SNB-75 CNS, 87.4% (inactive); with SNB-19 CNS, 109% (inactive); with U251 CNS, 103% (inactive); in the assay on PC-3 prostate, 94% (inactive). Further, the growth in the assay on SK-MEL-5 melanoma was 94.1% (inactive); with UACC-62 melanoma, 104% (inactive); in the assay with LOX IMVI melanoma, 55.9% (inactive); in the assay with SK-MEL-28 melanoma, 110% (inactive); in the assay with SK-MEL-2 melanoma, 87.6% (inactive); in the assay on SN12C renal, 108% (inactive). Moreover, the growth in the assay with UO-31 renal was 54% (inactive); in the assay on TK-10 renal it was 114% (inactive); in the assay with ACHN renal it was 92.4% (inactive); in the assay with CAKI-1 renal, 84% (inactive); with A498 renal, 107% (inactive); in the assay with MOLT-4 leukemia it was 92.4% (inactive).

For the compound `Cc1ccc(NCSc2ccc(Cl)cc2)cc1`, the growth is 77.1% (inactive) and 90.7% (inactive) with HCT-15 colon; 79.4% (inactive) and 75.7% (inactive) in the assay with HT29 colon; 86% (inactive) and 91.7% (inactive) with SNB-75 CNS; 89.3% (inactive) and 90% (inactive) with SNB-19 CNS; 71.4% (inactive) and 79.1% (inactive) with U251 CNS; 66.8% (inactive) and 62.3% (inactive) in the assay on PC-3 prostate. Further, the growth is 86.5% (inactive) and 102% (inactive) with SK-MEL-5 melanoma; 82.3% (inactive) and 85% (inactive) in the assay with UACC-62 melanoma; 88.6% (inactive) and 95.2% (inactive) in the assay with LOX IMVI melanoma; 86.9% (inactive) and 94.3% (inactive) in the assay with SK-MEL-28 melanoma; 108% (inactive) and 93.6% (inactive) with SK-MEL-2 melanoma; 46.2% (inactive) and 42.7% (inactive) in the assay with SN12C renal. Also, the growth is 27% (inactive) and 14.7% (inactive) with UO-31 renal; 90.8% (inactive) and 78.2% (inactive) in the assay on TK-10 renal; 88.4% (inactive) and 99.6% (inactive) in the assay with ACHN renal; 59.5% (inactive) in the assay on CAKI-1 renal; 62.5% (inactive) and 66.3% (inactive) in the assay on A498 renal; 17.8% (inactive) with CCRF-CEM leukemia. Further, the growth with MOLT-4 leukemia is 25.1% (inactive) and 47.8% (inactive).

On to `O=C(CCl)c1ccc2c(c1)Nc1ccccc1S2`, for which the growth was 85.1% (inactive) and 21.2% (inactive) with HCT-15 colon; 101% (inactive) and 95.6% (inactive) with HT29 colon; 88.6% (inactive) and 102% (inactive) in the assay on SNB-75 CNS; 99.7% (inactive) and 98% (inactive) with SNB-19 CNS; 98% (inactive) and 92% (inactive) in the assay on U251 CNS; 92.8% (inactive) and 104% (inactive) in the assay with PC-3 prostate. The growth is 94.1% (inactive) and 99.5% (inactive) in the assay with SK-MEL-5 melanoma; 87.5% (inactive) in the assay with UACC-62 melanoma; 79.1% (inactive) and 48.2% (inactive) with LOX IMVI melanoma; 80.5% (inactive) and 72.5% (inactive) with SK-MEL-2 melanoma; 98.6% (inactive) with EKVX NSCLC; 104% (inactive) and 93.8% (inactive) in the assay with SN12C renal. The growth is 97.7% (inactive) and 81% (inactive) in the assay with UO-31 renal; 95.5% (inactive) in the assay with TK-10 renal; 104% (inactive) and 92.4% (inactive) with ACHN renal; 98.4% (inactive) in the assay with CAKI-1 renal; 84.1% (inactive) and 77.2% (inactive) in the assay with A498 renal; 53.7% (inactive) and 50.5% (inactive) with CCRF-CEM leukemia. Also, the growth with MOLT-4 leukemia is 46.3% (inactive) and 48.5% (inactive).
